# According to PubChem BioAssay (NCATS):
# Inconclusive results are not listed. A call without a number means that no potency is given here. Calls of active or inactive are those of the source. Calls follow the shape of the dose curve; as a rule, active = well fitted inhibition curve with a large enough effect; inconclusive = small, poorly fitted or top-dose-only effect; inactive = flat fitted curve, though single readings scatter.
# Molecular target: Phospholipid hydroperoxide glutathione peroxidase GPX4 (Homo sapiens) (UniProt P36969)
# Sequence (P36969 whole entry, looked up): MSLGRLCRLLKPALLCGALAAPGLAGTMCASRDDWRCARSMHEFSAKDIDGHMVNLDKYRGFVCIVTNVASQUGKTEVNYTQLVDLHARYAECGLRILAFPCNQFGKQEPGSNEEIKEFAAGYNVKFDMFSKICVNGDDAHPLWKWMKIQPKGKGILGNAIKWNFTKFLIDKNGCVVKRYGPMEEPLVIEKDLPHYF
# Assay: Primary qHTS Assay for Inhibitors of Recombinant Selenoprotein Glutathione Peroxidase 4 (GPX4) (AID 1845192); also: nearly all actives have a fitted effect of over 65% in size
# Conditions: recombinant GPX4, GR-coupled NADPH fluorescence, 15 min; series mostly up to 50 µM
# Outline: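 qHTS, GR-coupled: GPX4 200 nM + cpd 30 min RT → GSH 1 mM, NADPH 0.5 mM, GR 100 nM → CHP 0.5 mM start; fluor 340/450 at t0 and t15 min; no-enzyme wells as control.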
Compound,"activity change, negative = inhibition",Potency
C[C@@H]1O[C@@H](O[C@@H]2[C@@H](O[C@@H]3O[C@@H](C)[C@H](O[C@@H]4OC[C@H](O)[C@H](O[C@@H]5OC[C@@H](O)[C@H](O)[C@H]5O)[C@H]4O)[C@@H](O[C@@H]4OC[C@](O)(CO)[C@H]4O)[C@H]3O)[C@H](OC(=O)[C@]34CCC(C)(C)C[C@H]3C3=CCC5[C@@]6(C)C[C@H](O)[C@H](O[C@@H]7O[C@H](CO[C@@H]8OC[C@H](O)[C@H](O)[C@H]8O)[C@@H](O)[C@H](O)[C@H]7O)C(C)(C)C6CC[C@@]5(C)[C@]3(C)C[C@H]4O)OC[C@H]2O)[C@H](O)[C@H](O)[C@H]1O (some centres undefined),-0.822% [at 9.73 µM] (inactive),
Cc1cc(C(=O)Nc2cccc(C(=O)Nc3cccc(C(F)(F)F)c3)c2)on1,,inactive
COc1ccc2c(OC)c3ccoc3nc2c1OC,,inactive
COc1c2cc(c(O)c1OC)-c1cc(ccc1O)CCC(O)CCCC2 (centres undefined),,inactive
O=C1NC(=O)C(c2cn3c4c(cccc24)CCC3)C1c1c[nH]c2ccccc12 (centres undefined),,inactive
Cc1cccc(-c2[nH]c(Cc3cccc(C(N)=O)c3)nc2-c2ccc3nccnc3c2)n1,,inactive
C[C@@H]1C[C@@H](O)[C@@]23CO[C@@H](O)[C@@H]2CCC[C@@H]3[C@@]12C[C@@H](c1ccoc1)OC2=O,,inactive
CC[C@H](NC(=O)[C@H](CS(=O)(=O)CC1CC1)N[C@@H](c1ccc(F)cc1)C(F)(F)F)C(=O)C(=O)NC1CC1,,inactive
O=C(O)CCCCCC[C@H]1C(=O)NC(=O)N1CC[C@@H](O)C1CCCCC1,,inactive
